Measured values published in PubChem BioAssay AID1159580 (chemical genetic matrix, 2015).
Hit rate of the full screen: of about 5,500 compounds, about 2,000 (36%) were called active. Not shown: some 18% with an inconclusive outcome. No stated cut-off is given here; in the data, active means normalized growth mostly below about 0.91 (no sharp cut-off); inconclusive means no clear call, values can overlap the other calls; inactive means mostly above about 0.92. The list shows a part of the results.

Test: chemical genetic growth profiling, strain panel (AID 1159580);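 further: tested at 20 µM; growth read once vehicle control cultures reached saturation at 30 °C; 1 = growth at the plate median or of vehicle wells; lower values mean less growth of the strain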
Conditions: S. cerevisiae deletion strains, growth OD

Measured: normalized growth

COc1cc2oc3cc(OC)c(OC)c(CC=C(C)C)c3c(=O)c2c(OC)c1CC=C(C)C
inactive: locus YHR030C, strain SLT2, hits give low values 0.934 | locus YHR079C, strain IRE1, hits give low values 0.927 | locus YJL095W, strain BCK1, hits give low values 0.918 | locus YJR066W, strain TOR1, hits give low values 0.885 | locus YLR113W, strain HOG1, hits give low values 0.895 | locus YNL183C, strain NPR1, hits give low values 0.862 | locus YOR231W, strain MKK1, hits give low values 0.905 | locus YPL256C, strain CLN2, hits give low values 0.955
